Measured values reported in ChEMBL document CHEMBL3988442, “University of Dundee, Small-Polar-MMV Screening Library” (2021).
About 13,000 (27%) of roughly 48,000 compounds showed an effect of 50% or more. The list shows a part of the results.

Test system: Wolbachia pipientis
Assay: Anti-Wolbachia Cell-Based Screen
Type: functional
Set-up: scale not given: in the data most compounds retested in dose-response had high values
Conditions: 5 µM

Compared with `COc1cccc(C(O)Cn2ncc3ncccc3c2=O)c1` (stereo unspecified), `COc1cc(C(C)=O)ccc1SCC(=O)Nc1ccccn1` is higher in “Percent Effect” value: -14.22% for the first, -8.38% for the second.

Going from `Cc1nc(CNC(C)c2ccc(S(=O)(=O)N(C)C)cc2)no1` (stereo unspecified) to `Cc1nsc(NCc2ccc(S(=O)(=O)N(C)C(C)C)cc2)n1`, the “Percent Effect” value rises from -3.104% to 22.68%.

First: Cc1cscc1C(=O)NC1CC(=O)N(C(C)C)C1=O (stereo unspecified)
Second: Cc1nc(-c2ccc(CC(=O)N3CCN(C(=O)C(C)C)CC3)cc2)cs1
The “Percent Effect” value of the first is lower: -19.94% for the first, -9.711% for the second.

Compared with `c1cc(CN2CCc3nc(N4CCOCC4)nc(NC4CC4)c3C2)co1`, `Oc1nc(N2CCOCC2)nc2c1CCN(Cc1ccccc1)CC2` is higher in “Percent Effect” value: 2.456% for the first, 129.9% for the second.

Going from `Oc1nc(N2CCCC2)nc2c1CCN(Cc1cccnc1)CC2` to `Oc1nc(N2CCOCC2)nc2c1CCN(Cc1cccnc1)CC2`, the “Percent Effect” value falls from 121.5% to -6.583%.

Compared with `Oc1nc(N2CCOCC2)nc2c1CCN(Cc1cccc(F)c1)CC2`, `Oc1nc(N2CCOCC2)nc2c1CCN(Cc1ccc(F)cc1)CC2` is lower in “Percent Effect” value: 117% for the first, 116.9% for the second.

First: Cn1ccnc1CN1C(=O)CO[C@H]2CN(Cc3ccc(F)c(F)c3)C[C@H]21
Second: COc1ncc(C2(O)CCN(Cc3ccc(F)c(F)c3)CC2)c(OC)n1.Cl
The “Percent Effect” value of the first is lower: 5.068% for the first, 122.5% for the second.

Compared with `Cn1cc(S(=O)(=O)N2CCC(OCCCc3ccccc3)C2)cn1` (stereo unspecified), `CCn1cc(S(=O)(=O)NCC(OC)c2ccccc2)cn1` (stereo unspecified) is higher in “Percent Effect” value: -5.129% for the first, 8.527% for the second.

Compared with `CC(=O)c1ccc(N2CCCC(CO)(CCc3ccccc3)C2)nc1` (stereo unspecified), `Cn1nccc1C1CCN(Cc2ccn(-c3ccccc3)n2)CC1` is lower in “Percent Effect” value: 11.39% for the first, -5.293% for the second.

First: CC(C)C(O)C1CCN(c2ccnc(C(=O)NCc3ccco3)c2)CC1 (stereo unspecified)
Second: CC(C)n1cnc2c1C(C(=O)NCCC#N)N(Cc1ccccc1)CC2.O=C(O)C(F)(F)F (stereo unspecified)
The “Percent Effect” value of the first is higher: -3% for the first, -22.73% for the second.

First: COc1ccc(NC(=O)CNc2cccc3c2CCCC3)c(OC)c1
Second: COc1ccc(NC(=O)CSc2ccc3nncn3n2)c(OC)c1
The “Percent Effect” value of the first is lower: -2.331% for the first, 116.1% for the second.

Going from `CCN(CC)S(=O)(=O)c1ccc(OC)c(NC(=O)CSC)c1` to `COc1ccc(OC)c(NC(=O)CSc2ccc3nncn3n2)c1`, the “Percent Effect” value rises from -7.74% to 92.9%.

First: COc1ccc(Cl)cc1NC(=O)CNc1ccn(CC(N)=O)n1
Second: COc1cc(Cl)c(C)cc1NC(=O)CNc1ccn(CC(N)=O)n1
The “Percent Effect” value of the first is higher: 12.03% for the first, -71.24% for the second.

Going from `COc1ccc(NC(=O)CCC2CCCN(S(=O)(=O)C3CC3)C2)c(C)c1` (stereo unspecified) to `Cc1ccc(C(=O)N(C)C)cc1NC(=O)COCC1CC1`, the “Percent Effect” value falls from -10.5% to -15.5%.

Compared with `COc1ccc(OC)c(-n2cnnc2CN)c1`, `COc1ccc(NC(=O)CSc2nncn2-n2cccc2)c(OC)c1` is higher in “Percent Effect” value: -14.69% for the first, 89.78% for the second.

First: COc1ccc(NC(=O)CCSc2ccc3nncn3n2)c(OC)c1
Second: COc1ccc(OC)c(CCC(=O)Nc2cc(C)n[nH]2)c1
The “Percent Effect” value of the first is higher: 100.6% for the first, -33.89% for the second.

Going from `CCOCC(=O)Nc1cc(-n2nnnc2C2CC2)ccc1F` to `Cc1csc(NC(=O)CN2CCC(c3ccnn3CCO)CC2)n1`, the “Percent Effect” value falls from -4.453% to -8.035%.

Compared with `CNC(=O)NC(=O)C(NCc1cccs1)c1ccccc1` (stereo unspecified), `C[C@@H](NC(=O)c1cccnc1)c1onc(-c2ccccc2)c1C(=O)O` is higher in “Percent Effect” value: -60.87% for the first, -0.5339% for the second.

First: CC(C)c1ccc(/C=C/CC(=O)NC2CCN(C(N)=O)C2)cc1 (stereo unspecified)
Second: NC(=O)CN1CCC(NC(=O)Nc2nccs2)CC1
The “Percent Effect” value of the first is lower: -19.1% for the first, 9.96% for the second.

Compared with `Cc1nnc([C@@]23CCO[C@@H]2CCN(Cc2nccs2)C3)o1`, `Cc1nnc([C@@]23CCO[C@@H]2CCN(Cc2scnc2C)C3)o1` is higher in “Percent Effect” value: 93.98% for the first, 102.2% for the second.

Compared with `Cc1ncsc1CN1CC[C@H]2OCC[C@@]2(C(=O)N2CCCC2)C1`, `CNC(=O)[C@@]12CCO[C@@H]1CCN(Cc1scnc1C)C2.O=C(O)C(F)(F)F` is higher in “Percent Effect” value: -2.591% for the first, -1.55% for the second.

Going from `CCS(=O)(=O)N1CC[C@H]2OCC[C@@]2(c2nnc(C)o2)C1` to `Cc1noc([C@@]23CCO[C@@H]2CCN(Cc2scnc2C)C3)n1.O=C(O)C(F)(F)F`, the “Percent Effect” value rises from 3.137% to 105.3%.

First: Cc1noc([C@@]23CCO[C@@H]2CCN(CC2CCOCC2)C3)n1.O=C(O)C(F)(F)F
Second: Cc1nnc([C@]23COC[C@H]2CN(Cc2nccs2)C3)o1.O=C(O)C(F)(F)F
The “Percent Effect” value of the first is lower: -22.2% for the first, -6.391% for the second.

First: N#CCCCS(=O)(=O)N1CCCC1CC(=O)c1cccs1 (stereo unspecified)
Second: NC(=O)C1CCN(CCCNC(=O)Nc2nccs2)CC1
The “Percent Effect” value of the first is lower: -18.29% for the first, 104.9% for the second.

First: COCc1nn(CC2CC2)c2c1CN(Cc1cncn1C)CC2.O=C(O)C(F)(F)F
Second: CN(C)c1cc(NCc2cnc3n2CCN(CC2CC2)CC3)ncn1.O=C(O)C(F)(F)F
The “Percent Effect” value of the first is lower: -13.43% for the first, 3.56% for the second.

First: COc1ncc(C2(O)CCN(Cc3cc(F)ccc3F)CC2)c(OC)n1.Cl
Second: COc1ncc(C2(O)CCN(Cc3cccc(F)c3F)CC2)c(OC)n1.Cl
The “Percent Effect” value of the first is lower: 106.6% for the first, 130.5% for the second.

First: COc1ncc(C2(O)CCN(Cc3c(F)cccc3F)CC2)c(OC)n1.Cl
Second: COc1ncc(C2(O)CCN(Cc3cc(F)cc(F)c3)CC2)c(OC)n1
The “Percent Effect” value of the first is lower: 1.004% for the first, 125.6% for the second.

Compared with `COc1ccc(F)c(CN2CCC3(CCC(=O)N(CC(N)=O)C3)CC2)c1`, `COc1cc(OC)cc(C2(O)CCN(Cc3ncc(C)o3)CC2)c1` is lower in “Percent Effect” value: 10.55% for the first, 10.39% for the second.

Going from `COc1ncc(C2(O)CCN(Cc3ccccc3O)CC2)c(OC)n1` to `COc1cc(OC)cc(C2(O)CCN(Cc3nc(C)c(C)o3)CC2)c1`, the “Percent Effect” value rises from -6.313% to -6.043%.

First: Cc1cnn(CC(C)NCC(=O)NCCc2cccs2)c1 (stereo unspecified)
Second: CCn1cc(CNCC(c2ccc(C)s2)N2CCOCC2)cn1 (stereo unspecified)
The “Percent Effect” value of the first is lower: -55.8% for the first, 13.07% for the second.

Going from `Cc1ncc2c(n1)CN(Cc1nnc(Cc3ccccc3)o1)CC2` to `O=C(NCc1ccccc1CN1CCCC1)Nc1nncs1`, the “Percent Effect” value rises from 5.635% to 6.886%.

Compared with `Cc1cccnc1CNCC1(O)CCCN(CC2CCCCC2)C1=O` (stereo unspecified), `Cc1cccnc1CN(C)CC1(O)CCCN(CC2CCCCC2)C1=O` (stereo unspecified) is higher in “Percent Effect” value: -7.545% for the first, 93.19% for the second.

First: Cc1nonc1CN(C)CC1(O)CCCN(CCC2CCCCC2)C1=O (stereo unspecified)
Second: CN(C)c1ncc(-c2cc(C(=O)N3CCCC3)n(CC3CC3)c2)cn1
The “Percent Effect” value of the first is lower: 3.713% for the first, 121.7% for the second.

Going from `O=C(NCCOc1ccc(C(F)(F)F)cn1)c1ccoc1` to `COCCCNC(=O)c1cc(-c2cnc(N(C)C)nc2)cn1CC1CC1.O=C(O)C(F)(F)F`, the “Percent Effect” value rises from 0.7109% to 117.6%.

First: COc1ccc(OCc2nccc(-c3cc(C(=O)O)ccn3)n2)cc1
Second: COc1ccc(C(C(=O)O)N2CCC(O)(c3cccnc3)CC2)cc1Cl (stereo unspecified)
The “Percent Effect” value of the first is lower: -32.77% for the first, 2.828% for the second.

Going from `COc1ccc(S(=O)(=O)NCC(c2cccn2C)N(C)C)c(C)c1` (stereo unspecified) to `COc1ccc(S(=O)(=O)NCC(N)c2ccccc2)c(C)c1.Cl` (stereo unspecified), the “Percent Effect” value falls from 5.566% to -12.16%.

Going from `Cc1nn(C)cc1S(=O)(=O)NCC(c1ccccc1Cl)N1CCCC1` (stereo unspecified) to `Cc1nn(C)cc1S(=O)(=O)NCC(c1ccccc1)N1CCCCCC1.Cl` (stereo unspecified), the “Percent Effect” value rises from 87.53% to 112.3%.

Compared with `CCn1cc(S(=O)(=O)NCC(c2ccccc2)N2CCOCC2)c(C)n1` (stereo unspecified), `COc1ccc(C(CNS(=O)(=O)c2cn(C)nc2C)N2CCCC2)cc1.Cl` (stereo unspecified) is higher in “Percent Effect” value: 72.63% for the first, 105.6% for the second.

Compared with `Cc1cccc(S(=O)(=O)NCC(C)N2CCN(C)CC2)c1Cl` (stereo unspecified), `Cc1nc(C)c(C(=O)NCC(c2ccccc2Cl)N2CCOCC2)s1` (stereo unspecified) is higher in “Percent Effect” value: -7.911% for the first, 6.115% for the second.

First: O=C(NCCCn1cncn1)NCC(c1ccccc1)N1CCCC1 (stereo unspecified)
Second: O=C(NCc1cc[nH]n1)NCC(c1ccccc1Cl)N1CCCC1 (stereo unspecified)
The “Percent Effect” value of the first is higher: 9.834% for the first, 3.552% for the second.

First: CCCC(C)CS(=O)(=O)NCc1cccnc1OC (stereo unspecified)
Second: CCOC(=O)N1CCCn2nc(C(=O)NCCN(C)C)cc2C1
The “Percent Effect” value of the first is higher: 6.664% for the first, -7.985% for the second.

Compared with `CC(C)c1nnc2n1CCN(C(=O)c1ccc3c(c1)NC(=O)CO3)C2`, `CN(C)CCNC(=O)c1ccc(OC2CCN(CC3CC3)CC2)c(Cl)c1` is higher in “Percent Effect” value: 2.374% for the first, 3.166% for the second.

First: Cc1csc(NC(=O)NCCCN2CCC(C(N)=O)CC2)n1
Second: NC(=O)C1CCN(CCCNC(=O)Nc2nncs2)CC1
The “Percent Effect” value of the first is lower: 96.37% for the first, 106.6% for the second.

Going from `Cc1csc(CCNC(=O)C2CCN(CC(N)=O)CC2)n1` to `O=C(NCc1ccccc1CN1CCCCC1)Nc1nncs1`, the “Percent Effect” value falls from -1.435% to -2.637%.

First: O=C(NCCCN1CCN(c2ncccn2)CC1)Nc1ccccn1
Second: CN(C)c1ncc(NC(=O)N2CCC(CN3CCCC3)C2)cn1 (stereo unspecified)
The “Percent Effect” value of the first is higher: 10.78% for the first, 8.781% for the second.

Going from `O=C(C(C1CC1)C1CC1)N1CCC(n2ccnn2)CC1` to `Cc1cnc(N2C[C@@H]3CCN(CC(=O)N(C)C)C(=O)[C@H]3C2)nc1.O=C(O)C(F)(F)F`, the “Percent Effect” value falls from -3.228% to -29.89%.

First: COCCN1CCCn2cnc(CNC(=O)N(C)C)c2C1.O=C(O)C(F)(F)F.O=C(O)C(F)(F)F
Second: CN(C)c1ncc(-c2cc(C(=O)NCCO)n(CC3CC3)c2)cn1.O=C(O)C(F)(F)F
The “Percent Effect” value of the first is lower: -21.14% for the first, 116.5% for the second.

Compared with `CN(C)CCNC(=O)c1cc(-c2cnc(N(C)C)nc2)cn1CC1CC1`, `CN(C)c1ncc(-c2cc(C(=O)NC(C)(C)CO)n(CC3CC3)c2)cn1` is higher in “Percent Effect” value: 102.4% for the first, 111.9% for the second.

Compared with `CN(C)c1ncc(-c2cc(C(=O)NCCC#N)n(CC3CC3)c2)cn1.O=C(O)C(F)(F)F`, `CN(C)c1ncc(-c2cc(C(=O)O)n(CC3CC3)c2)cn1` is lower in “Percent Effect” value: 101.1% for the first, 1.495% for the second.

Compared with `COCc1nc(NC(C)c2c(C)n[nH]c2C)c2cnn(C)c2n1` (stereo unspecified), `CNC(=O)c1cc(-n2ccnc2-c2cnc(N(C)C)nc2)ccc1OC` is lower in “Percent Effect” value: 8.424% for the first, -13% for the second.

For `CN(C)C(=O)c1ccc2c(c1)N(C)C(CC(=O)NC(C)(C)CO)CO2` (stereo unspecified), the “Percent Effect” value was -1.046%.
